{
  "source": "PubChem BioAssay",
  "data": [
    {"assay": "TOR pathway CIT2 reporter hit retest – S. cerevisiae, GFP fusion, cherry picks, mother/daughter gates, confirmation (AID 2274)", "details": "S. cerevisiae CIT2-GFP strain, flow cytometry, 3 h; measured here: daughter cell gate; at 10 µM; stronger effect = higher value", "units": {"GFP response, % of DMSO": "%"}, "values": [
      {"smiles": "Cc1ccc(C(=O)NNC(=S)NC(=O)COc2ccccc2)cc1", "GFP response, % of DMSO": 139},
      {"smiles": "O=C(OCc1cc(Cl)ccc1OC(F)F)c1ccc([N+](=O)[O-])o1", "GFP response, % of DMSO": 98.1},
      {"smiles": "O=C(OCCOc1ccccc1)c1n[nH]c2ccccc12", "GFP response, % of DMSO": 104},
      {"smiles": "O=C1C=CC(=O)N1c1ccc(Sc2ccc([N+](=O)[O-])cc2)cc1", "GFP response, % of DMSO": 90.5},
      {"smiles": "CCn1c(=O)c(C(=O)Nc2ccsc2C(=O)OC)c(O)c2ccccc21", "GFP response, % of DMSO": 99.2},
      {"smiles": "COCC(=O)Nc1cc([N+](=O)[O-])ccc1C", "GFP response, % of DMSO": 100},
      {"smiles": "O=C1/C(=C\\c2ccc(O)c(O)c2)SC(=S)N1Cc1ccccc1", "GFP response, % of DMSO": 119},
      {"smiles": "COc1ccc(C(=O)/C=C2/C(=O)Nc3ccccc32)cc1", "GFP response, % of DMSO": 97.2},
      {"smiles": "O=C(Nc1cc(Sc2ccccn2)cc([N+](=O)[O-])c1)c1ccc(Cl)cc1", "GFP response, % of DMSO": 101},
      {"smiles": "c1ccc(-c2cccc(-c3ccccn3)n2)nc1", "GFP response, % of DMSO": 87.2},
      {"smiles": "CN1CCSc2ccc(C(=O)Nc3cccc(F)c3)cc21", "GFP response, % of DMSO": 89},
      {"smiles": "Cc1nn(C)cc1C(C)NC(=O)c1cc(COc2ccc(F)c(F)c2)on1", "note": "(stereo not given)", "GFP response, % of DMSO": 98.1},
      {"smiles": "Oc1ccccc1/C=N/c1c(-c2ccco2)nc2ccccn12", "GFP response, % of DMSO": 99.7},
      {"smiles": "CC(C(=O)NCCc1ccc(F)cc1)N1CCN(Cc2ccccc2)CC1", "note": "(stereo not given)", "GFP response, % of DMSO": 96.5},
      {"smiles": "COc1ccc(C(=O)/C=C2/C(=O)Nc3ccccc32)cc1OC", "GFP response, % of DMSO": 94.6},
      {"smiles": "COC(=O)CNc1c(-c2ccccn2)nc2ccc(Br)cn12", "GFP response, % of DMSO": 106},
      {"smiles": "C=CCOc1ccc(/C=C2\\N=C(C)OC2=O)cc1OC", "GFP response, % of DMSO": 106},
      {"smiles": "COc1ccccc1C1CC(c2c(-c3ccccc3)c3cc(Cl)ccc3[nH]c2=O)=NN1S(C)(=O)=O", "note": "(stereo not given)", "GFP response, % of DMSO": 112},
      {"smiles": "COC(=O)Cn1nc(-c2ccccc2)c2ccccc21", "GFP response, % of DMSO": 101},
      {"smiles": "COc1ccccc1C(=O)NNC(=O)C(=O)Nc1cccc(Cl)c1C", "GFP response, % of DMSO": 122},
      {"smiles": "O=C(NCC(=O)N1CCCC1)c1cccs1", "GFP response, % of DMSO": 105},
      {"smiles": "COC(=O)Cc1csc(Nc2ccc(F)c(Cl)c2)n1", "GFP response, % of DMSO": 106},
      {"smiles": "O=C1C2C3C=CC(CO)(O3)C2C(=O)N1c1ccccc1-c1ccccc1", "note": "(stereo not given)", "GFP response, % of DMSO": 132},
      {"smiles": "COC(=O)c1ccc(/C=C/C(=O)c2ccc(OC)c(OC)c2)cc1", "GFP response, % of DMSO": 106},
      {"smiles": "Cn1c(=O)c2ccccc2n(Cc2cccc(F)c2)c1=O", "GFP response, % of DMSO": 95.8},
      {"smiles": "COc1cc(/C=C/C(=O)c2c(O)cc(C)oc2=O)cc(OC)c1O", "GFP response, % of DMSO": 99.2},
      {"smiles": "O=[N+]([O-])c1cc(Cl)ccc1Sc1ccccn1", "GFP response, % of DMSO": 95.6},
      {"smiles": "COc1ccc(NC(=O)CCc2nc(-c3ccccc3F)no2)cc1", "GFP response, % of DMSO": 95.8},
      {"smiles": "COc1ccc(-c2nnc(NC(=O)c3ccc(S(=O)(=O)N4COCC4(C)C)cc3)o2)cc1", "GFP response, % of DMSO": 99.3},
      {"smiles": "C/C(CCC12CC3CC(CC(C3)C1)C2)=N\\NC(N)=S", "GFP response, % of DMSO": 88.1},
      {"smiles": "C=CCn1cc(/C=C/c2cc[n+](C)cc2)c2ccccc21", "GFP response, % of DMSO": 119},
      {"smiles": "Cc1ccc(S(=O)(=O)Cc2cc(F)c([N+](=O)[O-])cc2[N+](=O)[O-])cc1", "GFP response, % of DMSO": 84.1},
      {"smiles": "CS(=O)(=O)N1N=C(c2ccco2)CC1c1ccccc1", "note": "(stereo not given)", "GFP response, % of DMSO": 105},
      {"smiles": "NC(=O)CSCc1c(Cl)cccc1Cl", "GFP response, % of DMSO": 94.8},
      {"smiles": "N#C/C(=C\\c1c(N2CCCCCC2)nc2ccccn2c1=O)C(=O)NCc1ccco1", "GFP response, % of DMSO": 99.1},
      {"smiles": "O=C(OCc1ccco1)c1ccc(S(=O)(=O)N2CCCCC2)cc1", "GFP response, % of DMSO": 99.2},
      {"smiles": "O=C(OCC(=O)N1CCN(C(=O)c2ccco2)CC1)c1cc(-c2ccc(Cl)c(Cl)c2Cl)nc2ccccc12", "GFP response, % of DMSO": 105},
      {"smiles": "COc1ccc(/C(C)=N/NC(=O)c2ccc(N(C)C)cc2)cc1", "GFP response, % of DMSO": 103},
      {"smiles": "O=C(c1ccccc1Br)N1CCN(c2ccccc2)CC1", "GFP response, % of DMSO": 94.8},
      {"smiles": "O=C(Nc1nc(-c2ccc(Cl)cc2)cs1)c1cccnc1", "GFP response, % of DMSO": 93.8}
    ]},
    {"assay": "TOR pathway CIT2 reporter hit retest – S. cerevisiae, GFP fusion, cherry picks, mother/daughter gates, confirmation (AID 2274)", "details": "S. cerevisiae CIT2-GFP strain, flow cytometry, 3 h; measured here: mother cell gate; at 10 µM; stronger effect = higher value", "units": {"GFP response, % of DMSO": "%"}, "values": [
      {"smiles": "Cc1ccc(C(=O)NNC(=S)NC(=O)COc2ccccc2)cc1", "GFP response, % of DMSO": 110},
      {"smiles": "O=C(OCc1cc(Cl)ccc1OC(F)F)c1ccc([N+](=O)[O-])o1", "GFP response, % of DMSO": 92.3},
      {"smiles": "O=C(OCCOc1ccccc1)c1n[nH]c2ccccc12", "GFP response, % of DMSO": 100},
      {"smiles": "O=C1C=CC(=O)N1c1ccc(Sc2ccc([N+](=O)[O-])cc2)cc1", "GFP response, % of DMSO": 63.8},
      {"smiles": "CCn1c(=O)c(C(=O)Nc2ccsc2C(=O)OC)c(O)c2ccccc21", "GFP response, % of DMSO": 101},
      {"smiles": "COCC(=O)Nc1cc([N+](=O)[O-])ccc1C", "GFP response, % of DMSO": 98},
      {"smiles": "O=C1/C(=C\\c2ccc(O)c(O)c2)SC(=S)N1Cc1ccccc1", "GFP response, % of DMSO": 108},
      {"smiles": "COc1ccc(C(=O)/C=C2/C(=O)Nc3ccccc32)cc1", "GFP response, % of DMSO": 91.4},
      {"smiles": "O=C(Nc1cc(Sc2ccccn2)cc([N+](=O)[O-])c1)c1ccc(Cl)cc1", "GFP response, % of DMSO": 99.7},
      {"smiles": "c1ccc(-c2cccc(-c3ccccn3)n2)nc1", "GFP response, % of DMSO": 100},
      {"smiles": "CN1CCSc2ccc(C(=O)Nc3cccc(F)c3)cc21", "GFP response, % of DMSO": 91},
      {"smiles": "Cc1nn(C)cc1C(C)NC(=O)c1cc(COc2ccc(F)c(F)c2)on1", "note": "(stereo not given)", "GFP response, % of DMSO": 97.7},
      {"smiles": "Oc1ccccc1/C=N/c1c(-c2ccco2)nc2ccccn12", "GFP response, % of DMSO": 102},
      {"smiles": "CC(C(=O)NCCc1ccc(F)cc1)N1CCN(Cc2ccccc2)CC1", "note": "(stereo not given)", "GFP response, % of DMSO": 95.5},
      {"smiles": "COc1ccc(C(=O)/C=C2/C(=O)Nc3ccccc32)cc1OC", "GFP response, % of DMSO": 93.3},
      {"smiles": "COC(=O)CNc1c(-c2ccccn2)nc2ccc(Br)cn12", "GFP response, % of DMSO": 104},
      {"smiles": "C=CCOc1ccc(/C=C2\\N=C(C)OC2=O)cc1OC", "GFP response, % of DMSO": 99.7},
      {"smiles": "COc1ccccc1C1CC(c2c(-c3ccccc3)c3cc(Cl)ccc3[nH]c2=O)=NN1S(C)(=O)=O", "note": "(stereo not given)", "GFP response, % of DMSO": 112},
      {"smiles": "COC(=O)Cn1nc(-c2ccccc2)c2ccccc21", "GFP response, % of DMSO": 98.1},
      {"smiles": "COc1ccccc1C(=O)NNC(=O)C(=O)Nc1cccc(Cl)c1C", "GFP response, % of DMSO": 113},
      {"smiles": "O=C(NCC(=O)N1CCCC1)c1cccs1", "GFP response, % of DMSO": 104},
      {"smiles": "COC(=O)Cc1csc(Nc2ccc(F)c(Cl)c2)n1", "GFP response, % of DMSO": 107},
      {"smiles": "O=C1C2C3C=CC(CO)(O3)C2C(=O)N1c1ccccc1-c1ccccc1", "note": "(stereo not given)", "GFP response, % of DMSO": 113},
      {"smiles": "COC(=O)c1ccc(/C=C/C(=O)c2ccc(OC)c(OC)c2)cc1", "GFP response, % of DMSO": 102},
      {"smiles": "Cn1c(=O)c2ccccc2n(Cc2cccc(F)c2)c1=O", "GFP response, % of DMSO": 93.8},
      {"smiles": "COc1cc(/C=C/C(=O)c2c(O)cc(C)oc2=O)cc(OC)c1O", "GFP response, % of DMSO": 94.4},
      {"smiles": "O=[N+]([O-])c1cc(Cl)ccc1Sc1ccccn1", "GFP response, % of DMSO": 93.2},
      {"smiles": "COc1ccc(NC(=O)CCc2nc(-c3ccccc3F)no2)cc1", "GFP response, % of DMSO": 94.9},
      {"smiles": "COc1ccc(-c2nnc(NC(=O)c3ccc(S(=O)(=O)N4COCC4(C)C)cc3)o2)cc1", "GFP response, % of DMSO": 98.2},
      {"smiles": "C/C(CCC12CC3CC(CC(C3)C1)C2)=N\\NC(N)=S", "GFP response, % of DMSO": 87.8},
      {"smiles": "C=CCn1cc(/C=C/c2cc[n+](C)cc2)c2ccccc21", "GFP response, % of DMSO": 127},
      {"smiles": "Cc1ccc(S(=O)(=O)Cc2cc(F)c([N+](=O)[O-])cc2[N+](=O)[O-])cc1", "GFP response, % of DMSO": 72.8},
      {"smiles": "CS(=O)(=O)N1N=C(c2ccco2)CC1c1ccccc1", "note": "(stereo not given)", "GFP response, % of DMSO": 103},
      {"smiles": "NC(=O)CSCc1c(Cl)cccc1Cl", "GFP response, % of DMSO": 92.3},
      {"smiles": "N#C/C(=C\\c1c(N2CCCCCC2)nc2ccccn2c1=O)C(=O)NCc1ccco1", "GFP response, % of DMSO": 96.1},
      {"smiles": "O=C(OCc1ccco1)c1ccc(S(=O)(=O)N2CCCCC2)cc1", "GFP response, % of DMSO": 91.9},
      {"smiles": "O=C(OCC(=O)N1CCN(C(=O)c2ccco2)CC1)c1cc(-c2ccc(Cl)c(Cl)c2Cl)nc2ccccc12", "GFP response, % of DMSO": 107},
      {"smiles": "COc1ccc(/C(C)=N/NC(=O)c2ccc(N(C)C)cc2)cc1", "GFP response, % of DMSO": 104},
      {"smiles": "O=C(c1ccccc1Br)N1CCN(c2ccccc2)CC1", "GFP response, % of DMSO": 94.4},
      {"smiles": "O=C(Nc1nc(-c2ccc(Cl)cc2)cs1)c1cccnc1", "GFP response, % of DMSO": 95.6}
    ]}
  ]
}
